Compounds without any hit were thinned out: in the full panel of roughly 83,000, 20% have a hit.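 Growth was measured after 48 h exposure to one concentration of compound in 96-well plates. Values under 10 count as active.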 The source made the active and inactive calls.

In this assay the test system is MDA-MB-468 breast. The experiment in a line: NCI-60 one-dose screen, 48 h (100 = growth as untreated, 0 = no growth, -100 = all killed). To be noted: 10 µM.
As for `Cc1ccc(/C=C/C(=O)c2ccc(NC(=O)CSc3nnc(-c4c[nH]c5ccccc45)n3-c3ccccc3)cc2)c(C)c1`, the growth was 22% (inactive). The figure for `COc1ccc(/C=C/C(=O)c2ccc(S(=O)(=O)NCCNc3nc(Nc4ccc(F)cc4)nc(N(C)C)n3)cc2)cc1` is -3.57% (active). The figure for `N#Cc1c(-c2ccc(Cl)cc2)cc(-c2ccccc2)nc1OCc1ccccc1` is 65.4% (inactive); for `Nc1nnc(-c2c[nH]c3ncccc23)c(-c2c[nH]c3ccc(Br)cc23)n1` it is 50.4% (inactive); for `CC(=O)OC[C@@]1(C)C2CC[C@]3(C)C(CC=C4C5CC(C)(C)CC[C@]5(C(=O)Nc5ccccc5)CC[C@]43C)[C@@]2(C)C[C@@H](OC(C)=O)[C@@H]1OC(C)=O` (stereo not given in full) it is -4.16% (active). The value for `O=C(CSc1nnc(-c2c[nH]c3ccccc23)n1-c1ccccc1)Nc1ccc(C(=O)/C=C/c2cccc([N+](=O)[O-])c2)cc1` was 75.4% (inactive).

Take `C/C(=C\c1ccc(O)cc1O)c1ccc2ccc(O)cc2[o+]1`: the growth is 64% (inactive). As to `CCCCOc1ccc(Nc2nc3ccccc3nc2Nc2ccc(OCCCC)cc2)cc1`, the growth is 73.8% (inactive). The figure for `Nc1nc(Nc2ccc(Cl)cc2)nn1Cc1cccc(Br)c1` is 28.1% (inactive); for `COc1ccc(/C=N/N=C(\C)c2ccc3c(c2)Nc2ccccc2S3)cc1O` it is 0.0526% (active); for `O=C(CSc1nnc(-c2c[nH]c3ccccc23)n1-c1ccccc1)c1ccc(Br)cc1` it is 22% (inactive). The figure for `COC(=O)c1c(C(=O)OC)c2n(c1C)[C@@H]([C@@H](C)[C@H]1CC[C@H]3[C@@H]4CCC5=CC(=O)CC[C@]5(C)[C@H]4CC[C@]13C)SC2` is 11.2% (inactive); for `COc1ccc(C(=O)/C=C/c2cc(C(F)(F)F)cc(C(F)(F)F)c2)cc1S(N)(=O)=O` it is -95.2% (active). In the case of `CCCn1c(O)c(N=Nc2nc(-c3cc4ccccc4oc3=O)cs2)c2cc(Br)ccc21`, the growth is 94.8% (inactive).

For the molecule `O/N=C(\CSc1nnc(-c2c[nH]c3ccccc23)n1-c1ccccc1)c1ccc(Br)cc1`, the growth is -94.5% (active).

As to `CC(=O)C1=C(C)NC(SCC(=O)Nc2ccc(S(=O)(=O)Nc3cc(C)on3)cc2)=NC1c1ccccc1` (stereo not given), the growth was 111% (inactive).

In the case of `COc1cc2c3c(n(CCCn4ccnc4)c(=O)c2cc1OC)-c1nc2c(cc1C3=O)OCO2`, the growth is -29.8% (active). The figure for `O=S(=O)(Nc1ncccn1)c1ccc(-n2c(-c3ccc(Br)cc3)nc(-c3ccccc3)c2-c2ccccc2)cc1` is 24.3% (inactive). The value for `COc1ccc(-c2cc(C(=O)N=Nc3c(O)[nH]c4ccc(Br)cc34)c3ccccc3n2)cc1` was 11.1% (inactive); that for `CCOC(=O)CNC(=O)CN(Cc1ccccc1)C(=O)[C@@]1(C)CCC[C@]2(C)[C@H]3CC4C(C(C)C)=C[C@]3(CC[C@H]21)[C@@H]1C(=O)CCC(=O)[C@H]41` was 3.12% (active).

`CC1(c2ccccc2)NC(=O)N(CC(=O)Nc2ccc(C(=O)/C=C/C=C/c3ccccc3)cc2)C1=O` (stereo not given): the growth is 3.2% (active). The figure for `O=c1c2ccccc2nc(COc2ccccc2)n1/N=C/c1ccc(F)cc1` is 78% (inactive). For `COc1ccc(-c2cc(-c3cc(C(=O)c4ccccc4)n4ccc(C)cc34)nc(N)c2C#N)cc1`, the growth is 48.6% (inactive). The figure for `COc1cc(C2CC(c3ccc(C)cc3)=Nc3c(N)nc(N)nc3N2)ccc1Oc1nc(Nc2ccc(F)cc2)nc(N(C)C)n1` (stereo not given) is 15.6% (inactive); for `O=C(Nc1cccc(C(F)(F)F)c1)c1cncc(C#Cc2cnc3ccc(N4CCOCC4)nn23)c1` it is -64.7% (active); for `CC(=O)Nc1ccc(-c2cn(-c3cccc(C(=O)Nc4ccc(F)c(C(F)(F)F)c4)c3)nn2)cn1` it is 42.8% (inactive). The figure for `CN(C(=O)c1ccc(C(F)(F)F)cc1C(F)(F)F)c1sc2c(c1C#N)CCC(=O)C2` is 51.9% (inactive).

`C#CCNC(=O)CCC(=O)OC[C@]12CC[C@@H](C(=C)C)[C@@H]1C1CC[C@@H]3[C@@]4(C)CCCNC(C)(C)[C@@H]4CC[C@@]3(C)[C@]1(C)CC2` (stereo not given in full): the growth is -94.9% (active).

On to `COc1ccc2[nH]cc(/C=N/Nc3ccc(Br)cn3)c2c1`, for which the growth was -40.9% (active).

Consider `[2H]C([2H])([2H])Oc1ccc2ncc(C#Cc3cncc(C(=O)Nc4ccc(CN5CCN(C)CC5)c(C(F)(F)F)c4)c3)n2n1`, for which the growth was -90.3% (active). On to `COc1ccc(CN2[C@H](C(=O)NCc3ccc(C(=O)NO)cc3)Cc3c([nH]c4ccccc34)[C@H]2C2CC2)cc1`, for which the growth is 3.8% (active). The value for `O=c1cc(-c2ccccc2)oc2cc(OCCCCNCc3ccccc3)cc(O)c12` was -28.2% (active). `O=c1[nH]c2ccccc2cc1CSc1ccc(Nc2nccc(-c3ccc(C(F)(F)F)cc3)n2)cc1`: the growth is -17.5% (active).

`CN(C)c1ccc(/C=C/c2nc3ccccc3c(=O)n2CC(=O)Nc2ccccc2)cc1`: the growth was -4.96% (active). In the case of `Cc1ccc(-c2nc(Nc3ccc(C)c(S(N)(=O)=O)c3)c3ccccc3n2)cc1`, the growth was 1.27% (active).

The record behind these values is PubChem BioAssay (NCI).
